# Results taken from PubChem BioAssay (NCATS).
# Values without a mark were called inactive. Calls come from the whole dose curve; as a rule, active = well fitted curve in the direction sought with a large enough effect; inconclusive = small, poorly fitted or top-dose-only effect, or effect the other way, or another doubt; inactive = no such curve, though single readings can be large or run the other way.
# Experiment: Inducers of the Endoplasmic Reticulum Stress Response (ERSR) in human glioma: Validation (AID 504836); note: 0% is about no effect
# Settings: human glioma cells, ER stress response reporter; series mostly up to 38.3 µM; activation: at the top concentration
# Procedure, shortened: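 Stably transfected U87-MG human glioma cells carrying a GRP78-based luminescent sensor were seeded at 1000 cells/well, pin-dosed with compounds and incubated 16 h. Luciferase reagent was then added, and end-point luminescence was read after 10 min at room temperature.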
row,SMILES,activation [%]
1,CCOC(=O)C(C)(C)Oc1ccc(Cl)cc1,-4.08
2,CN1C[C@H](C(=O)N[C@]2(C)O[C@@]3(O)[C@@H]4CCCN4C(=O)[C@H](Cc4ccccc4)N3C2=O)C[C@@H]2c3cccc4[nH]cc(c34)C[C@H]21,-1.43
3,NC(N)=N/N=C/c1c(Cl)cccc1Cl,0.535
4,OC(CN1CCC(Cc2ccc(F)cc2)CC1)c1ccc(Cl)cc1 (configuration not stated),-4.44
5,COC(=O)C1=C(C)NC(C)=C(C(=O)OC)C1c1ccccc1[N+](=O)[O-],-4.43
6,CNC(=O)Oc1ccc2c(c1)[C@]1(C)CCN(C)[C@@H]1N2C,-1.03
7,CC[C@H]1CN2CCc3cc(OC)c(OC)cc3[C@@H]2C[C@@H]1C[C@H]1NCCc2cc(OC)c(OC)cc21,-7.34
8,Oc1ccc(/C=C/c2cc(O)cc(O)c2)cc1,-11.8
9,C[C@]12CCC(=O)C=C1CC[C@@H]1[C@@H]2[C@@H](O)C[C@@]2(C)[C@H]1CC[C@]2(O)C(=O)CO,-1.54
10,Fc1ccc(C(c2ccc(F)cc2)N2CCN(C/C=C/c3ccccc3)CC2)cc1,-3.22
11,CCCCC1C(=O)N(c2ccccc2)N(c2ccccc2)C1=O,-1.28
12,CCCOc1ccccc1-c1nc2n[nH]nc2c(=O)[nH]1,-3.22
13,CCCCNc1ccc(C(=O)OCCN(C)C)cc1,0.945
14,CSc1ccc(C(=O)c2[nH]c(=O)[nH]c2C)cc1,-0.0656
15,C[C@]12CC[C@@H]3c4ccc(O)cc4CC[C@H]3[C@@H]1CCC2=O,3.36
16,NCCc1ccc(O)c(O)c1,-1.5
17,CC(C)(C)c1ccc(C(=O)CCCN2CCC(OC(c3ccccc3)c3ccccc3)CC2)cc1,0.602
